{
  "source": "PubChem BioAssay (NCI)",
  "note": "About 83,000 compounds went through this panel and 20% of them were active in at least one assay; those are over-represented in the sample as a whole.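 The endpoint reported here, percent growth, reads 100 for growth as untreated, 0 for no net growth and -100 for all cells dead.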 The source made the active and inactive calls. Rule for the calls: active = growth percent below 10; inactive = the rest.",
  "data": [
    {"tested_on": "HL-60(TB) leukemia", "experiment": "NCI-60 one-dose screen, 48 h (100 = growth as untreated, 0 = no growth, -100 = all killed)", "details": "10 µM unless noted", "values": [
      {"smiles": "Oc1ccc(CNNc2ccnc3c(O)cccc23)c2cccnc12", "growth": "-7.85% (active)"},
      {"smiles": "CCOC(=O)c1ccc(NC(=O)NC2=NCCS2)cc1", "growth": "13.5% (inactive)"},
      {"smiles": "CS(=O)(=O)c1ccc(-c2cnc3ccc(-c4cccc(S(C)(=O)=O)c4)nn23)cc1", "growth": "16.6% (inactive)"},
      {"smiles": "COc1cc(C2CC(=O)Nc3n[nH]c(-c4ccccc4)c32)cc(OC)c1OC", "note": "(stereo not given)", "growth": "39.1% (inactive)"},
      {"smiles": "COc1ccccc1Cn1cc2c(c1-c1ccccc1)CCc1cnoc1-2", "growth": "19.4% (inactive)"},
      {"smiles": "O=C1Nc2cc(-c3cccc([N+](=O)[O-])c3)ccc2/C1=C/c1ccc[nH]1", "growth": "101% (inactive)"},
      {"smiles": "Nc1nc(N)c(-c2ccc(Cl)c(Cl)c2)c(CBr)n1", "growth": "59.5% (inactive)"},
      {"smiles": "COc1ccc(-c2nn(-c3ccc(NC(=O)Nc4ccc(Cl)c(Cl)c4)cc3)cc2-c2ccncc2)cc1Cl", "growth": "5.24% (active)"},
      {"smiles": "CN(C)CCCNc1nn2c(=O)c3ccccc3nc2c2ccccc12", "growth": "26.9% (inactive)"},
      {"smiles": "O=C1c2ccc3c4c(ccc(c24)C(=O)N1CCCCO)C(=O)N(CCCCO)C3=O", "growth": "7.09% (active)"},
      {"smiles": "CN1CCN(c2ccc3nc(-c4ccc5nc(-c6ccc(O)cc6)[nH]c5c4)[nH]c3c2)CC1", "growth": "40.9% (inactive)"},
      {"smiles": "COc1cc(COC(=O)CCCCC[P+](c2ccccc2)(c2ccccc2)c2ccccc2)c(OC)c2c1OCO2", "growth": "-9.81% (active)"},
      {"smiles": "Fc1ccc(NCc2nnc(-c3ccc(Cl)cc3)o2)cc1", "growth": "69.5% (inactive)"},
      {"smiles": "COc1cccc(CCC2C(=O)CCCC2=O)c1", "growth": "87.2% (inactive)"},
      {"smiles": "Cc1ccc(C2=NNC(c3sc(Cl)nc3Cl)C2)cc1", "note": "(stereo not given)", "growth": "92.7% (inactive)"},
      {"smiles": "CCCc1n(Cc2ccc3ccccc3c2)c2ccccc2[n+]1Cc1ccc2ccccc2c1", "growth": "-64.2% (active)"},
      {"smiles": "CN1CCN(c2ccc(Nc3ncc(C(N)=O)c(NCCCNC(=O)C4CCC4)n3)cc2)CC1", "growth": "-36.3% (active)"},
      {"smiles": "COc1ccc2nc3cc(Cl)ccc3c(Nc3ccc(O)cc3)c2c1", "growth": "44.2% (inactive)"},
      {"smiles": "COc1cc(C(=O)N2N=C(c3ccc(S(C)(=O)=O)cc3)CC2c2ccco2)cc(OC)c1OC", "note": "(stereo not given)", "growth": "90.3% (inactive)"},
      {"smiles": "CCCC(=O)Oc1ccc(/C(=C(/CC)Cc2ccccc2)c2ccc(OCCN3CCCC3)cc2)cc1", "growth": "89.2% (inactive)"},
      {"smiles": "O=C(COc1cccc(/C=C2\\CSc3ccccc3C2=O)c1)c1ccc(Cl)cc1", "growth": "-48% (active)"},
      {"smiles": "Cc1nnc(-c2ccc3c(c2)nc(/C=C/c2ccccc2)n3C2CCCCC2)o1", "growth": "65.3% (inactive)"},
      {"smiles": "COc1cc(/C=C2\\CN(S(=O)(=O)c3ccc(C)cc3)C/C(=C\\c3cc(CN4CCOCC4)c(O)c(OC)c3)C2=O)cc(CN2CCOCC2)c1O", "growth": "-15.5% (active)"},
      {"smiles": "Clc1nn2c(Cn3cnc4c(NCc5ccccc5)ncnc43)nnc2c2ccccc12", "growth": "23% (inactive)"},
      {"smiles": "COc1ccc(OC)c(/C=C/c2nc(SCc3ccccc3)n(-c3ccc(Cl)cc3)n2)c1", "growth": "1.31% (active)"},
      {"smiles": "CCCCCCCCCCCCCCCCCC1=NCCN1CS(=O)(=O)O", "growth": "24.2% (inactive)"},
      {"smiles": "Cc1ccc(C(=O)N(CCCN)[C@@H](c2nc3cc(Cl)ccc3c(=O)n2Cc2ccccc2)C(C)C)cc1", "growth": "-58.3% (active)"},
      {"smiles": "NC(=S)N/N=C/C(=O)O", "growth": "87.8% (inactive)"},
      {"smiles": "O=C(Cn1c2ccccc2c2ccncc21)N/N=C/c1c[nH]c2ccccc12", "growth": "74.5% (inactive)"},
      {"smiles": "C=C(C)C1CCC2(C)OC2C1", "note": "(stereo not given)", "growth": "95.6% (inactive)"},
      {"smiles": "CNC1(C#N)CCN(Cc2ccccc2)CC1", "growth": "168% (inactive)"},
      {"smiles": "COC(=O)C(C)Oc1ccc(OC#N)cc1", "note": "(stereo not given)", "growth": "46.1% (inactive)"},
      {"smiles": "CC1CCN(C(=O)CSc2nc3sc4c(c3c(=O)[nH]2)CCCC4)CC1", "growth": "102% (inactive)"},
      {"smiles": "COC(=O)c1cc([N+](=O)[O-])cc([N+](=O)[O-])c1Cl", "growth": "55.4% (inactive)"},
      {"smiles": "COc1ccc(C2=NN(C(C)=O)C(c3c(C)nn(-c4ccccc4)c3N3CCOCC3)C2)cc1", "note": "(stereo not given)", "growth": "101% (inactive)"},
      {"smiles": "COc1cccc(-c2nc(-c3ccc(NS(=O)(=O)c4ccccc4)cc3)[nH]c2-c2ccnc(Br)c2)c1", "growth": "-11.5% (active)"},
      {"smiles": "Fc1ccc2[nH]cc(-c3nc(-c4c[nH]c5ccncc45)cs3)c2c1", "growth": "-42.1% (active)"},
      {"smiles": "O=C1/C(=C/c2ccccn2)SC(=S)N1N1CCOCC1", "growth": "97.2% (inactive)"},
      {"smiles": "O=C(N/N=C/c1ccc(Cl)cc1)c1cc(-c2cc3ccccc3o2)nn1-c1ccccc1", "growth": "117% (inactive)"},
      {"smiles": "CC(=O)NC1=C(C#N)C(c2ccccc2Cl)c2c(ccc3ccccc23)O1", "note": "(stereo not given)", "growth": "29.7% (inactive)"}
    ]}
  ]
}
